The whole screen tested about 190,000 compounds, of which about 4,000 (2.1%) were called active. The sample holds actives, similar compounds and a random draw of the others, so the mix is not that of the screen. Rule as the data show it: active = inhibition above about 58%; inactive = the rest, inconclusive results apart; tested in S. cerevisiae.
Assay: growth inhibition of WT strain, primary screen, mitochondrial fusion inhibitor project, WT and mutant strains, chemical genetic (AID 1362)
Settings: mitochondrial fusion phenotypic screen, at 10 µM
[1] = WT strain, growth inhibition, stronger effect = higher value

Row | SMILES | inhibition [1] | inhibition (mutant strain inhibition) [%]
1 | O=[N+]([O-])c1ccc2c(c1)C(N1CCOCC1)/C(=C/C1(O)CCCCC1)O2 (stereo not given) | -4.01% (inactive) | 0.41
2 | O=C(C(=O)N1CCc2ccccc2C1)c1c[nH]c2ccccc12 | 12.7% (inactive) | -9.54
3 | CCOc1ccc(/C=C(/NC(=O)c2ccccc2)C(=O)NCCC(=O)O)cc1 | -9.33% (inactive) | 4.17
4 | NC(=O)c1ccc(NC(=O)COC(=O)c2c3c(nc4ccccc24)/C(=C\c2ccc4c(c2)OCO4)CCC3)cc1 | 62.3% (active) | -2.13
5 | O=C(Cn1c(N2CCN(C/C=C/c3ccccc3)CC2)nc2ccccc21)c1ccccc1 | 45.1% (inactive) | 41.5
6 | O=C(COc1ccccc1[N+](=O)[O-])NC1CC1 | -0.95% (inactive) | 8.16
7 | O=S(=O)(Cc1ccccc1)c1nc2ccccc2n1Cc1ccccn1 | 23.5% (inactive) | 10.5
8 | O=C(O)/C=C/c1ccc(S(=O)(=O)N2CCCCCC2)cc1 | -9.59% (inactive) | 10.2
9 | CCCC(=O)Nc1nnc(-c2ccccc2)o1 | -6.78% (inactive) | 13.2
10 | Oc1ccc(CNc2ccccc2O)cc1 | 62% (active) | 57.4
11 | O=C(/C=C/c1ccccc1)c1ccccc1O | 12.3% (inactive) | 8.14
12 | O=S1(=O)CC/C(=N\Nc2ccc(F)cc2)c2ccsc21 | 26.2% (inactive) | 34.7
13 | COc1ccccc1NC(=S)N1CCC(NC(=O)C23CC4CC(CC(C4)C2)C3)CC1 | -5.17% (inactive) | 19
14 | FC(F)(F)c1cc(-c2ccco2)nc(N2CCOCC2)n1 | 7.84% (inactive) | 9.26
15 | Cn1c(SCc2c(F)cccc2Cl)nnc1-c1cnccn1 | 4.78% (inactive) | -6.62
16 | Cc1ccc2cc(C#N)c(NCCNC(=S)NCCCN3CCOCC3)nc2c1 | 10.9% (inactive) | 3.33
17 | CCn1c(SCC(=O)c2ccc3ccccc3c2)nnc1-c1cccs1 | 16.5% (inactive) | -6.78
18 | [O-][n+]1c2c(nn1-c1ccc(Cl)c(Cl)c1)-c1nonc1CC2 | 38% (inactive) | 6.81
19 | COc1ccc(CN2CCNC(=O)C2CC(=O)N(C)Cc2ccccn2)cc1OC (stereo not given) | -6.3% (inactive) | -4.12
20 | Cc1cccc(NC(=S)NCCc2ccc(F)cc2)c1C | 74.7% (active) | 64.6
21 | COc1ccc(Cn2nnc3c(=O)[nH]c(C4CCN(C(=O)c5ccccc5Cl)CC4)nc32)cc1 | 94.1% (active) | 34.6
22 | COc1ccc(NC(=O)C(Br)C(C)C)cc1 (stereo not given) | -7.51% (inactive) | 2.44

Row | SMILES | inhibition [1] | inhibition (mutant strain inhibition) [%]
23 | CC(=O)Nc1ccc(CN2CCN(Cc3ccc(F)c(F)c3)C(CCO)C2)cc1 (stereo not given) | 1.99% (inactive) | 5.61
24 | CCC(C)(C)c1ccc(OCC(=O)N(C)C)c(C(C)(C)CC)c1 | 79.9% (active) | 14.1
25 | CN1CCNC(=O)C1CC(=O)NCCC1=CCCCC1 (stereo not given) | 13.1% (inactive) | 9.2
26 | COC(=O)Cc1ccc(N(Cc2ccccc2F)S(=O)(=O)c2ccc(Br)cc2)cc1 | 69.7% (active) | 64.6
27 | C=CCNC(=S)NNC(=O)c1ccc(Br)o1 | -3.81% (inactive) | 3.41
28 | C=CCN(CC=C)C(=O)COC(=O)c1n[nH]c2ccccc12 | 3.05% (inactive) | 3.34
29 | COCC(C)NCc1cc(Br)ccc1OC (stereo not given) | 7.52% (inactive) | 7.1
30 | Cc1ccc(C2CC(c3cccc(NS(C)(=O)=O)c3)=NN2S(C)(=O)=O)cc1 (stereo not given) | 4.24% (inactive) | 6.73
31 | CCC(C)(C)c1ccc(Oc2ccc(NC(=O)COC(=O)C3=COCCO3)cc2)cc1 | 60.5% (active) | 33.7
32 | COC(=O)C1=C(C(=O)c2ccc(C)cc2)C(c2ccccc2)n2nnnc2N1 (stereo not given) | 11.5% (inactive) | 4.37
33 | Cc1cccc(OCC(O)CN2CCN(CCN3C(=O)c4cccc5cccc(c45)C3=O)CC2)c1C (stereo not given) | 64.5% (active) | 57.3
34 | FC(F)(F)c1cc(-c2ccco2)nc(NCc2ccc(Cl)cc2)n1 | 76.9% (active) | 17.2
35 | c1ccc(C2c3[nH]c4ccccc4c3CCN2Cc2cccn2-c2cccnc2)nc1 (stereo not given) | -2.92% (inactive) | -2.59
36 | CCC(=O)c1ccc(N2CCN(C(=O)c3cc([N+](=O)[O-])ccc3F)CC2)c(F)c1 | 10.4% (inactive) | 5.39
37 | CC(C)Cn1c(N)c(C(=O)NCc2cccs2)c2nc3ccccc3nc21 | 3.94% (inactive) | 7
38 | CCN(CC)C(=O)Cn1cc(S(=O)(=O)CC(=O)NCc2ccc3c(c2)OCO3)c2ccccc21 | -10.5% (inactive) | 4.73
39 | Cc1nc(N2CCN(c3ccccn3)CC2)c2c(C)c(C(=O)Nc3ccc(F)cc3)sc2n1 | 38.7% (inactive) | 11.3
40 | O=C(Nc1nnc(SCc2ccc(Cl)cc2Cl)s1)C1COc2ccccc2O1 (stereo not given) | 56.1% (inactive) | 17.9
41 | COc1ccccc1CCNC(=O)CSc1nnc2ccc(-c3cccnc3)nn12 | -7.72% (inactive) | 2.87
42 | Cc1cc(NS(=O)(=O)c2ccc(NC(=O)c3cccc(OC(F)F)c3)cc2)nc(C)n1 | -7.81% (inactive) | 6.49
43 | OC(c1nnc(-c2ccccc2)o1)c1cccs1 (stereo not given) | -15.8% (inactive) | 5.68
44 | CN1CCCN(C(=O)C2CCCCC2)CC1 | 2.94% (inactive) | -4.71

Row | SMILES | inhibition [1] | inhibition (mutant strain inhibition) [%]
45 | C/C(=C\C(=O)c1ccccc1)Nc1cccc(O)c1 | 85.2% (active) | 17.2
46 | CC1(C)CC2CC(C)(CN2c2ncnc3ccc(Br)cc23)C1 (stereo not given) | 64.4% (active) | 47.6
47 | Cc1ccc(NC(=S)N(CCN2CCCCC2)Cc2ccco2)cc1C | 8.12% (inactive) | 24.1
48 | CC(CC(=O)O)C(=O)c1ccc(Cl)c([N+](=O)[O-])c1 (stereo not given) | -16.5% (inactive) | -4.59
49 | COc1cc(/C=C/C(=O)OCC(=O)NC(=O)NCc2ccccc2)ccc1OCC#N | 6.54% (inactive) | 3.13
50 | Cc1ccc(C)c(-n2ccnc2SCC(N)=O)c1 | 5.62% (inactive) | 13.6
51 | Cc1nc2ccccc2cc1OCc1ccc(F)cc1 | -15.6% (inactive) | -4.03
52 | COc1cccc(/C=N/Nc2cc(C)nc(-c3ccccc3O)n2)c1O | 51.6% (inactive) | 48.3
53 | O=C(OCC(=O)c1cccs1)C1=COCCO1 | 9.96% (inactive) | 20.9
54 | Cc1ccccc1C(=O)OC1OC(=O)C(Cl)=C1Nc1ccccc1 (stereo not given) | 31% (inactive) | 3.24
55 | CCc1nc2ccccc2c(C(=O)NCc2ccc(OC)cc2)c1C | -7.63% (inactive) | -13.1
56 | O=[N+]([O-])c1ccc(Sc2n[nH]c(-c3ccco3)n2)nc1 | -3.94% (inactive) | -1.1
57 | CC(=O)c1ccc(Oc2cc(C)nc(-n3nc(C)cc3C)n2)cc1 | -3.85% (inactive) | 8.66
58 | Cc1ccc(C)c(NC(=S)NNC(=S)Nc2ccc(C(C)C)cc2)c1 | 71.3% (active) | 24.5
59 | N#C/C(=C(\O)C(F)(F)F)c1nnc2n1CCCCC2 | 22% (inactive) | 13.5
60 | O=C(CCN1c2ccccc2Sc2ccccc21)Nc1ccccc1 | 69.8% (active) | 43.4
61 | COc1ccc(/C=C/C(=O)OCC(=O)Nc2cccc(Oc3ccccc3)c2)c(OC)c1 | 7.56% (inactive) | 8.13
62 | CC(=O)Nc1cccc(-c2cnc3ccccc3n2)c1 | 13.3% (inactive) | 9.81
63 | Cc1ccc(CNC(=O)c2cccnc2Cl)cc1 | -14.3% (inactive) | -25.1
64 | Cc1ccc2nc(C)cc(N/N=C/c3ccc(F)cc3)c2c1 | 6.16% (inactive) | 21
65 | Cc1cc2ccccc2n1CCC(=O)O | 7.54% (inactive) | 5.92
66 | COc1ccc(Cl)cc1NC(=O)C(C)N1CCc2ccccc21 (stereo not given) | 54% (inactive) | 18.4

Row | SMILES | inhibition [1] | inhibition (mutant strain inhibition) [%]
67 | CNC(=S)N/N=C/c1cn(Cc2ccc(C)cc2)c2ccccc12 | 74.4% (active) | 61.2
68 | O=[N+]([O-])c1ccccc1NCc1ccc(Cl)cc1 | 21.2% (inactive) | 13.9
69 | Cc1ccc(SCCC(=O)Nc2cc(C)on2)cc1 | 10.3% (inactive) | -8.98
70 | Cc1cccc(C)c1NC(=O)C1(N(C(=O)c2ccccn2)c2ccc(O)cc2)CCCCC1 | 0.64% (inactive) | -13.5
71 | C/C(=N\NC(=S)NC(C)C)c1ccc(C(C)(C)C)cc1 | 70.2% (active) | 59
72 | Cc1ccc(NC(=O)N2CCC(c3nc4c(nnn4Cc4c(F)cccc4Cl)c(=O)[nH]3)CC2)cc1 | -0.04% (inactive) | 3.09
73 | CC1(c2ccccc2)CC(C)(C)N(C(=O)c2cc([N+](=O)[O-])cc([N+](=O)[O-])c2)c2ccccc21 (stereo not given) | 57% (inactive) | 35.9
74 | CCCc1noc2c1/C(=N\O)CCC2 | -2.57% (inactive) | -4.14
75 | O=C(Nc1ccc2ccccc2c1)Nc1ccc2snnc2c1 | 88.1% (active) | 77.8
76 | COc1ccccc1NC(=S)NC(=O)C(C)C | 48% (inactive) | 2.93
77 | c1ccc2sc(NN=C3CCCC3)nc2c1 | 1.96% (inactive) | -13.6
78 | COc1cc(C)c(S(=O)(=O)N2CCOCC2)c(C)c1C | -12.4% (inactive) | -18.1
79 | Cc1ccc(NC(=O)CN(C)Cc2ccc(F)cc2)c([N+](=O)[O-])c1 | 22% (inactive) | 0.15
80 | CCOC(=O)C1(Cc2cccc(OC)c2)CCN(Cc2csc(C(C)=O)c2)CC1 | 25.6% (inactive) | 25
81 | CCCCCCCCn1c2c(c(=N)c3c1CCC3)CCCC2 | 80.6% (active) | 77.5
82 | Cc1ccc(COc2ccc(/C=N/NC(=O)CN3CCCCC3)cc2)cc1 | 0.04% (inactive) | -4.75
83 | Cc1c(C(=O)N2CCCc3ccccc32)sc2nc(-c3ccccc3)cn12 | 9.55% (inactive) | 9.04
84 | CC(C)CC(COCc1ccc(Cl)cc1)N1CCN(C(=O)c2ccc(C(F)(F)F)cc2)CCC1=O (stereo not given) | 35.7% (inactive) | 0.99
85 | COc1ccc(-c2onc(C)c2-c2ccc3c(c2)OCCO3)c(O)c1 | 21.9% (inactive) | -8.53
